# Among all 5,500 compounds or so, about 2,000 (36%) were called active. Another 18% or so got no clear call; they are omitted. The list shows a part of the results. Values without a mark were called inactive. No stated cut-off is given here; in the data, active means normalized growth mostly below about 0.91 (no sharp cut-off); inconclusive means no clear call, values can overlap the other calls; inactive means mostly above about 0.92.
# Test: chemical genetic growth profiling, strain panel (AID 1159580);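 further: tested at 20 µM; growth read once vehicle control cultures reached saturation at 30 °C; 1 = growth at the plate median or of vehicle wells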
# Details: S. cerevisiae deletion strains, growth OD
smiles,measurement,setting,value
CC(C)N(C(=O)CCl)c1ccccc1,normalized growth,"locus YAL013W, strain DEP1, stronger effect = lower value",1.03
same,normalized growth,"locus YAL021C, strain ccr4, stronger effect = lower value",1.03
same,normalized growth,"locus YAL026C, strain drs2, stronger effect = lower value",1.04
same,normalized growth,"locus YAL030W, strain snc1, stronger effect = lower value",1.02
same,normalized growth,"locus YBL061C, strain skt5, stronger effect = lower value",1.01
same,normalized growth,"locus YBR009C, strain hhf1, stronger effect = lower value",0.949
same,normalized growth,"locus YBR021W, strain FUR4, stronger effect = lower value",1.07
same,normalized growth,"locus YBR023C, strain chs3, stronger effect = lower value",1.02
same,normalized growth,"locus YBR171W, strain sec66, stronger effect = lower value",1.01
same,normalized growth,"locus YBR229C, strain ROT2, stronger effect = lower value",1.02
same,normalized growth,"locus YBR231C, strain swc5, stronger effect = lower value",0.991
same,normalized growth,"locus YBR279W, strain paf1, stronger effect = lower value",0.993
same,normalized growth,"locus YCL011C, strain gbp2, stronger effect = lower value",1.01
same,normalized growth,"locus YCL016C, strain dcc1, stronger effect = lower value",1.01
same,normalized growth,"locus YCL029C, strain bik1, stronger effect = lower value",1.02
same,normalized growth,"locus YCL061C, strain MRC1, stronger effect = lower value",1.02
same,normalized growth,"locus YCL069W, strain vba3, stronger effect = lower value",1.01
same,normalized growth,"locus YCR088W, strain abp1, stronger effect = lower value",1.03
same,normalized growth,"locus YDL005C, strain med2, stronger effect = lower value",1.04
same,normalized growth,"locus YDL035C, strain GPR1, stronger effect = lower value",1.04
same,normalized growth,"locus YDL040C, strain nat1, stronger effect = lower value",1
same,normalized growth,"locus YDL074C, strain BRE1, stronger effect = lower value",1.05
same,normalized growth,"locus YDL101C, strain DUN1, stronger effect = lower value",1.02
same,normalized growth,"locus YDL134C, strain PPH21, stronger effect = lower value",1.02
same,normalized growth,"locus YDL185W, strain tfp1, stronger effect = lower value",1.02
same,normalized growth,"locus YDL192W, strain arf1, stronger effect = lower value",1.01
same,normalized growth,"locus YDR001C, strain nth1, stronger effect = lower value",1.01
same,normalized growth,"locus YDR069C, strain doa4, stronger effect = lower value",0.979
same,normalized growth,"locus YDR101C, strain arx1, stronger effect = lower value",1.02
same,normalized growth,"locus YDR137W, strain rgp1, stronger effect = lower value",1.08
same,normalized growth,"locus YDR150W, strain NUM1, stronger effect = lower value",1.03
same,normalized growth,"locus YDR159W, strain sac3, stronger effect = lower value",1.01
same,normalized growth,"locus YDR162C, strain NBP2, stronger effect = lower value",1.03
same,normalized growth,"locus YDR195W, strain ref2",0.917
same,normalized growth,"locus YDR297W, strain sur2, stronger effect = lower value",1.03
same,normalized growth,"locus YDR318W, strain mcm21, stronger effect = lower value",1.02
same,normalized growth,"locus YDR334W, strain swr1, stronger effect = lower value",1.01
same,normalized growth,"locus YDR335W, strain msn5, stronger effect = lower value",1.01
same,normalized growth,"locus YDR388W, stronger effect = lower value",1.02
same,normalized growth,"locus YDR392W, strain spt3, stronger effect = lower value",0.649 (active)
same,normalized growth,"locus YDR502C, strain sam2, stronger effect = lower value",1.02
same,normalized growth,"locus YEL003W, strain gim4, stronger effect = lower value",1
same,normalized growth,"locus YEL037C, strain rad23, stronger effect = lower value",1.01
same,normalized growth,"locus YEL061C, strain CIN8 (second series), stronger effect = lower value",1.01
same,normalized growth,"locus YEL061C, strain CIN8, stronger effect = lower value",1.02
same,normalized growth,"locus YER015W, strain faa2, stronger effect = lower value",0.997
same,normalized growth,"locus YER016W, strain bim1, stronger effect = lower value",1.01
same,normalized growth,"locus YER110C, stronger effect = lower value",1.03
same,normalized growth,"locus YER111C, strain swi4, stronger effect = lower value",1.02
same,normalized growth,"locus YER155C, strain BEM2 (second series), stronger effect = lower value",1.01
same,normalized growth,"locus YER155C, strain BEM2, stronger effect = lower value",1.03
same,normalized growth,"locus YER167W, strain BCK2, stronger effect = lower value",1.03
same,normalized growth,"locus YFR010W, strain ubp6, stronger effect = lower value",0.985
same,normalized growth,"locus YGL078C, strain dbp3, stronger effect = lower value",1.03
same,normalized growth,"locus YGL086W, strain mad1, stronger effect = lower value",1.02
same,normalized growth,"locus YGL167C, strain pmr1, stronger effect = lower value",1.01
same,normalized growth,"locus YGL173C, strain kem1, stronger effect = lower value",1.03
same,normalized growth,"locus YGL227W, strain vid30, stronger effect = lower value",1.01
same,normalized growth,"locus YGL240W, strain doc1, stronger effect = lower value",0.977
same,normalized growth,"locus YGL248W, strain PDE1, stronger effect = lower value",1.04
same,normalized growth,"locus YGL253W, strain hxk2, stronger effect = lower value",0.941
same,normalized growth,"locus YGR078C, strain PAC10, stronger effect = lower value",1.02
same,normalized growth,"locus YGR135W, strain pre9, stronger effect = lower value",1.01
same,normalized growth,"locus YGR229C, strain SMI1, stronger effect = lower value",1.05
same,normalized growth,"locus YGR252W, strain gcn5, stronger effect = lower value",0.958
same,normalized growth,"locus YHR013C, strain ard1, stronger effect = lower value",0.881
same,normalized growth,"locus YHR027C, strain rpn1, stronger effect = lower value",1.01
same,normalized growth,"locus YHR030C, strain SLT2, stronger effect = lower value",1
same,normalized growth,"locus YHR079C, strain IRE1 (second series), stronger effect = lower value",1.02
same,normalized growth,"locus YHR094C, strain hxt1, stronger effect = lower value",1.01
same,normalized growth,"locus YHR129C, strain ARP1, stronger effect = lower value",1.04
same,normalized growth,"locus YHR142W, strain chs7, stronger effect = lower value",1.01
same,normalized growth,"locus YHR200W, strain rpn10, stronger effect = lower value",1.02
same,normalized growth,"locus YIL066C, strain RNR3, stronger effect = lower value",1.01
same,normalized growth,"locus YIL073C, strain SPO22, stronger effect = lower value",0.961
same,normalized growth,"locus YIL125W, strain kgd1, stronger effect = lower value",1.03
same,normalized growth,"locus YIR030C, strain dcg1, stronger effect = lower value",1.02
same,normalized growth,"locus YJL092W, strain hpr5, stronger effect = lower value",1.03
same,normalized growth,"locus YJL095W, strain BCK1 (second series), stronger effect = lower value",1.01
same,normalized growth,"locus YJL095W, strain BCK1, stronger effect = lower value",1.02
same,normalized growth,"locus YJL115W, strain asf1, stronger effect = lower value",1.03
same,normalized growth,"locus YJL129C, strain trk1, stronger effect = lower value",1.23 [resistant] (active)
same,normalized growth,"locus YJL134W, strain LCB3, stronger effect = lower value",1.03
same,normalized growth,"locus YJL154C, strain vps35, stronger effect = lower value",1.02
same,normalized growth,"locus YJL164C, strain tpk1, stronger effect = lower value",0.999
same,normalized growth,"locus YJL166W, strain qcr8, stronger effect = lower value",0.955
same,normalized growth,"locus YJL168C, strain set2, stronger effect = lower value",1
same,normalized growth,"locus YJL187C, strain SWE1 (second series), stronger effect = lower value",1.02
same,normalized growth,"locus YJL187C, strain SWE1, stronger effect = lower value",1.02

# Source: PubChem BioAssay AID1159580 (chemical genetic matrix, 2015)
